In PubChem BioAssay (NCATS):
Records with an inconclusive call do not appear. Unmarked numbers belong to inactive results. The source made the active and inactive calls. The call rests on the fitted dose curve; in most records, active means well fitted inhibition curve with a large enough effect; inconclusive means small, poorly fitted or top-dose-only effect; inactive means flat fitted curve, though single readings scatter.

Each compound was assayed on ATS189 (assay: qHTS profiling for inhibitors of Plasmodium falciparum proliferation (AID 504749; further: nearly all actives have a fitted effect of over 60% in size;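 on activity, negative = inhibition: 0% = DMSO vehicle and full inhibition = artemisinin control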)). Details: P. falciparum in erythrocytes, SYBR Green DNA, 72 h; series mostly up to 28.7 µM; activity, negative = inhibition: at the top concentration.
Method in brief: (§1)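 Fluorescence of SYBR Green-bound parasite DNA, read at 485/535 nm, served as the growth measure. Infected erythrocytes were cultured with compound 72 h; artemisinin (0.29 uM) and DMSO wells defined the normalization range.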
Potency means the concentration at half of the fitted maximal effect.

Row | Structure (SMILES) | activity, negative = inhibition | Potency
1 | CC(=O)N/N=C/c1ccc([N+](=O)[O-])o1 | -23.2% | 
2 | CCCCCCCCCCCCCCCCOP(=O)([O-])OCC[N+](C)(C)C | -0.534% | 
3 | Oc1ccc(Cl)cc1Sc1cc(Cl)ccc1O | -9.14% | 
4 | c1ccc(OCc2ccc(CCCN3CCOCC3)cc2)cc1 | -5.69% | 
5 | N[C@H](Cc1c[nH]c2ccccc12)C(=O)O | 17.8% | 
6 | c1ccc(-c2ccc(C(c3ccccc3)n3ccnc3)cc2)cc1 (configuration not stated) |  | 8.91 µM (active)
7 | CC(C)NC[C@@H](O)COc1cccc2ccccc12 |  | 10 µM (active)
8 | CN1CCN(CCCN2c3ccccc3Sc3ccc(S(=O)(=O)N(C)C)cc32)CC1 |  | 3.55 µM (active)
9 | CCOC(=O)COc1ccc2c(C)c(CCN(CC)CC)c(=O)oc2c1Cl | -17% | 
10 | CCN1CCCC1=O | 3.3% | 
11 | O=c1c(-c2ccccc2)c1-c1ccccc1 |  | 10 µM (active)
12 | CCN(CC)CCOc1ccc(C(O)(Cc2ccc(Cl)cc2)c2ccc(C)cc2)cc1 (configuration not stated) |  | 11.2 µM (active)
13 | CCN1CCC[C@H]1CNC(=O)c1c(OC)ccc(Br)c1OC | -11.3% | 
14 | Cc1ccc(O)c2ncccc12 | -3.86% | 

The compounds below were run on ATS95 in the same assay as above. Details: P. falciparum in erythrocytes, SYBR Green DNA, 72 h; series mostly up to 28.7 µM; activity, negative = inhibition: at the top concentration.
Method in brief: as §1

Row | Structure (SMILES) | activity, negative = inhibition | Potency
15 | CCCCCCCCCCCCCCCCOP(=O)([O-])OCC[N+](C)(C)C | 10.8% | 
16 | CNCCC=C1c2ccccc2CCc2ccccc21 |  | 5.62 µM (active)
17 | O=C1OC(c2ccc(O)cc2)(c2ccc(O)cc2)c2ccccc21 | -5.37% | 
18 | Oc1ccc(Cl)cc1Sc1cc(Cl)ccc1O | -18.5% | 
19 | CN(C(=O)CN(CCO)CC(=O)N(C)C(C)(C)Cc1ccccc1)C(C)(C)Cc1ccccc1 | -21.4% [at 12.8 µM] | 
20 | c1ccc(OCc2ccc(CCCN3CCOCC3)cc2)cc1 | -20.1% | 
21 | NC(CS)C(=O)O (configuration not stated) |  | 12.6 µM (active)
22 | N[C@H](Cc1c[nH]c2ccccc12)C(=O)O | 8.55% | 
23 | O=C(CCCN1CCC(O)(c2ccc(Br)cc2)CC1)c1ccc(F)cc1 |  | 3.16 µM (active)
24 | CCOC(=O)COc1ccc2c(C)c(CCN(CC)CC)c(=O)oc2c1Cl | -0.852% | 
25 | OC(CCN1CCCCC1)(c1ccccc1)c1ccccc1 |  | 8.91 µM (active)
26 | CCN1CCCC1=O | 8.49% | 
27 | CCCCc1nc(Cl)c(CO)n1Cc1ccc(-c2ccccc2-c2nn[nH]n2)cc1 |  | 12.6 µM (active)
28 | Cc1ccc(C(=O)C(C)CN2CCCCC2)cc1 (configuration not stated) | -22.8% | 
29 | CN(C)CC/C=C1\c2ccccc2Sc2ccc(Cl)cc21 |  | 11.2 µM (active)
30 | CCN1CCC[C@H]1CNC(=O)c1c(OC)ccc(Br)c1OC | -21% | 
31 | CCCCCCCCCCCCCCNCCO | -7.21% | 
32 | Cc1ccc(O)c2ncccc12 | -22.2% | 
